# Laboratory results: PubChem BioAssay (NCATS)
# Records with an inconclusive call do not appear. Activity calls are given as the source filed them. Unless noted, no rule for the calls is given here.
# Experiments:
# [1] = qHTS Assay for Identifying Gametocytocidal Compounds (AID 743244; active = well fitted curve in the direction sought with a large enough effect; an effect the other way counts as inactive or inconclusive;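 also: % is scaled to controls: 0 for no effect and ±100 for the full control effect; actives lower the fluorescent signal which means gametocytes are killed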); settings: P. falciparum 3D7 stage III-V gametocytes, alamarBlue, 72 h; max response: stronger effect = lower value
# Summary of the method: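 Viability read-out was resazurin reduction (alamarBlue, 24 h) measured at Ex 525/Em 598 nm. Beforehand, late-stage (III-V) 3D7 P. falciparum gametocytes at 20,000 cells/well were incubated with compound 72 h at 37C under 5% CO2.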
# [2] = molecular target: Tyrosine-protein kinase Yes (Homo sapiens) (UniProt P07947); assay: qHTS for small molecule inhibitors of Yes1 kinase: Primary Screen (AID 686947; active = well fitted curve in the direction sought with a large enough effect; an effect the other way counts as inactive or inconclusive;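 also: plate controls were DMSO with enzyme for no effect and no-enzyme DMSO wells for full effect; nearly all actives have a fitted effect of over 60% in size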)
# Summary of the method: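 ADP-Glo luminescence readout; final 4 nM Yes1, 0.1 mM ATP, 0.3 mg/mL poly(E4Y), Tris pH 7.5, MgCl2, DTT, Brij-35. 20 min compound preincubation, 60 min reaction at RT. Normalized to DMSO wells with and without enzyme.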
# [3] = qHTS for small molecule inhibitors of Yes1 kinase: Counter Assay (AID 686950; active = well fitted curve in the direction sought with a large enough effect; an effect the other way counts as inactive or inconclusive;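 also: no kinase present so only ADP-Glo detection of a fixed ADP amount is tested; luminescence from ADP-Glo reporting ADP in a fixed ATP and ADP mixture; 0% = DMSO wells with ATP plus ADP and -100% = ATP-only wells without ADP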)
# Summary of the method: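 Enzyme-free detection counter-screen: compounds preincubated 20 min in buffer, then 0.08 mM ATP plus 0.02 mM ADP added for 60 min at room temperature; ADP-Glo luminescence. Buffer 50 mM Tris pH 7.5, 10 mM MgCl2, 150 mM NaCl; normalized to ATP+ADP and ATP-only controls.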
# [4] = qHTS profiling for inhibitors of Plasmodium falciparum (3D7) proliferation (AID 743322);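 also: infected erythrocytes exposed to compound for 72 h before lysis; 100% = DMSO vehicle wells and 0% = 0.29 µM artemisinin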; settings: P. falciparum 3D7 proliferation; at 28.7 µM (top of the series) unless noted
# Summary of the method: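 Erythrocytes infected with P. falciparum (0.3% parasitemia, 2.5% hematocrit) incubated with compounds 72 h at 37 C, 5% CO2. Lysis with saponin/Triton buffer containing SYBR Green I, overnight at room temperature in the dark; DNA fluorescence (485/535 nm) normalised to 0.29 uM artemisinin and DMSO.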
# [5] = qHTS profiling for inhibitors of Plasmodium falciparum (DD2) proliferation (AID 743323); settings: lower = more inhibition; at 28.7 µM (top of the series) unless noted
# Summary of the method: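 P. falciparum Dd2-infected erythrocytes (0.3% parasitemia, 2.5% hematocrit) exposed 72 h at 37 C, 5% CO2. Lysis with SYBR Green, overnight at room temperature, fluorescence 485/535 nm; normalized to 0.29 uM artemisinin and DMSO.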
# Tyrosine-protein kinase Yes (Homo sapiens), sequence (P07947 whole entry, looked up): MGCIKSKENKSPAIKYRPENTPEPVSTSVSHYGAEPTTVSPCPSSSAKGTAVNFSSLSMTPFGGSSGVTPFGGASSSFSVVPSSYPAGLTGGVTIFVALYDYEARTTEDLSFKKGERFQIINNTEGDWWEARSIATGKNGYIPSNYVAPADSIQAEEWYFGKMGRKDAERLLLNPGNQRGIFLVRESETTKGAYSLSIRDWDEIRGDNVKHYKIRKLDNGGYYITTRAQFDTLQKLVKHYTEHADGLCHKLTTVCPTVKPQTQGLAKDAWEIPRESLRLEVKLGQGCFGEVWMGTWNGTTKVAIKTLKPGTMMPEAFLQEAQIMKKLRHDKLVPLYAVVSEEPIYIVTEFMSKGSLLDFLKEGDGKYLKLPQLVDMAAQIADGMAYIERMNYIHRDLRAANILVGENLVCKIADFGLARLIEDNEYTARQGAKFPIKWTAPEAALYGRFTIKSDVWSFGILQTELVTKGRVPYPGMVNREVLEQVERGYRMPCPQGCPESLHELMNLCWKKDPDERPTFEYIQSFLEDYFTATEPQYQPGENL
SMILES,max response [1],Potency [2],outcome [3],remaining parasite growth % (stronger effect = lower value) [4],"activity, percent of control [5]"
NCC1CCC(C(=O)O)CC1 (stereo unspecified),-0.776% (inactive),,,,
COc1nc(C)cnc1NS(=O)(=O)c1cccnc1-c1ccc(-c2nnco2)cc1,,inactive,inactive,63.7%,88%
COc1cc2c(cc1OC)CC(=O)N(CCCN(C)C[C@H]1Cc3cc(OC)c(OC)cc31)CC2,,inactive,inactive,105%,102%
CN(C)CCOc1ccc(-c2nc(-c3ccc4c(c3)CCC4=NO)c(-c3ccncc3)[nH]2)cc1,,,inactive,,
N#Cc1c(N(CC(=O)O)CC(=O)O)sc(C(=O)O)c1CC(=O)O,-8.64% (inactive),,,,
COc1cc([C@@H]2c3cc4c(cc3[C@@H](O[C@@H]3O[C@@H]5CO[C@@H](C)O[C@@H]5[C@H](O)[C@@H]3O)[C@H]3COC(=O)[C@H]23)OCO4)cc(OC)c1O,,,,51.5% [at 9.63 µM],47.3% [at 9.63 µM]
CCCCOCCOc1nc(-c2ccc(C(=O)O)c(F)c2)sc1C,,,inactive,105%,99.2%
CCNC(=O)c1noc(-c2cc(C(C)C)c(O)cc2O)c1-c1ccc(CN2CCOCC2)cc1,,,inactive,0.155%,0.689%
C=C[C@@H]1CN2CCC1C[C@@H]2C(O)c1ccnc2ccc(OC)cc12 (stereo partly specified),,,,2.76%,2.53%
Cc1cc2c(cc1C1(c3ccc(C(=O)O)cn3)CC1)C(C)(C)CCC2(C)C,8.43% (inactive),,inactive,101%,97.2%
CC(=O)NCCC(=O)N[C@@H](CCC(N)=O)C(=O)N[C@@H](CO)C(=O)N[C@@H](CCC(N)=O)C(=O)N[C@@H](CCC(N)=O)C(=O)N[C@H](C(=O)N[C@@H](Cc1ccccc1)C(=O)N[C@]1(C)CCCCCCC=CCCC[C@@](C)(C(=O)N[C@@H](CCC(N)=O)C(=O)N[C@@H](CC(N)=O)C(N)=O)NC(=O)[C@H](CC(C)C)NC(=O)[C@H](CC(C)C)NC(=O)[C@@H](CCCNC(=N)N)NC(=O)[C@H](Cc2c[nH]c3ccccc23)NC(=O)[C@H](CC(C)C)NC(=O)[C@H](CC(N)=O)NC1=O)[C@H](C)O,,,inactive,38.2%,68.3%
C[C@@H](O[C@H]1OCCN(Cc2n[nH]c(=O)[nH]2)[C@@H]1c1ccc(F)cc1)c1cc(C(F)(F)F)cc(C(F)(F)F)c1,,,,16.5%,26.1%
COc1ccc2nc3cc(Cl)ccc3c(Nc3cc(CN4CCCC4)c(O)c(CN4CCCC4)c3)c2n1,,,,-1.29%,-0.214%
CC1=C[C@@H]2[C@@H]([C@@H](O)C[C@@]3(C)[C@H]2C[C@@H](C)[C@]3(O)C(=O)CO)[C@@]2(C)Cc3cnn(-c4ccccc4)c3C=C12,,inactive,inactive,0.407%,-0.0711%
